This is one part of a sample in which hits are shown more often than they occur.
NTMT1 inhibitor = Primary qHTS for Inhibitors of N-terminal methyltransferase 1 (NTMT1): MTaseGlo Assay. N-terminal Xaa-Pro-Lys N-methyltransferase 1 (Homo sapiens), Q9BV86. NTMT1 MTase-Glo SAH luminescence, purified enzyme. Potency, µM (top dose mostly 114 µM), for the others: top-dose activity change, negative = inhibition, most hits filed as inhibitors. 2.5% of 59,000 active. AID 1645870, 2021;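 also: potency is read from the fitted curve at half-maximal effect; plate controls were DMSO vehicle for no effect and no enzyme for full effect; nearly all actives have a fitted effect of over 65% in size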
Target sequence (Q9BV86 whole entry, looked up): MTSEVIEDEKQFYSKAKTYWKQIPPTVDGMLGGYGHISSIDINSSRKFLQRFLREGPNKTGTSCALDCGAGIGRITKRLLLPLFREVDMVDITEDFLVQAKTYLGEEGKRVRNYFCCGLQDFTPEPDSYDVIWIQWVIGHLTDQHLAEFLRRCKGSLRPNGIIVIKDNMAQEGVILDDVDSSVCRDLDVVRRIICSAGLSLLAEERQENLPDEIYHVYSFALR
FH mod = Identification of activators of human fumarate hydratase by quantitative high-throughput screening. FH coupled MDH/diaphorase resazurin fluorescence, 15 min. Potency, µM (titrated, usually from 79.9 µM), for inactives: at the top dose activity change, negative = inhibition, most hits filed as inhibitors. 0.22% of 54,000 active; also: potency is read from the fitted curve at half-maximal effect; % is scaled to controls: 0 for no effect and ±100 for the full control effect; the screen sought activators but most active calls are inhibition curves; nearly all actives have a fitted effect of over 45% in size
Target sequence (P07954 whole entry, looked up): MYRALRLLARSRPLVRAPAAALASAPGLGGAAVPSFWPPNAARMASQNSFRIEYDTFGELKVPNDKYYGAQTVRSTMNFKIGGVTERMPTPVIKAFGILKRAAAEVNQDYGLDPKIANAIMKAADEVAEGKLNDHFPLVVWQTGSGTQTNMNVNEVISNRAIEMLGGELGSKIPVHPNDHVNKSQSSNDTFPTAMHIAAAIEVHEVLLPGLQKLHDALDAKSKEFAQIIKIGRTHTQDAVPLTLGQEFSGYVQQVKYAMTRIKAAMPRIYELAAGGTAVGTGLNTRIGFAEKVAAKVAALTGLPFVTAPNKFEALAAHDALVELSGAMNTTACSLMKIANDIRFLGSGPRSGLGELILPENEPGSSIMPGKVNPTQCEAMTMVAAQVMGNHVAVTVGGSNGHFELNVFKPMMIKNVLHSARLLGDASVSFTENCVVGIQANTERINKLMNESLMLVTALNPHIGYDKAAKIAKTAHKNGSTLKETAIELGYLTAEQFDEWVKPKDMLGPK
p53null 39C kill = qHTS Screen for Compounds that Selectively Target Cancer Cells with p53 Mutations: Cytotoxicity of p53 Null Cells at the Nonpermissive Temperature; H1299 p53-null (neo) cells, 39C, ATPlite viability, 24 h; Potency, µM (top dose mostly 46.1 µM), for inactives: at the top dose activity, negative = cell killing, hits mostly cytotoxic; 0.97% of 55,000 active; AID 904, 2007;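 also: potency is read from the fitted curve at half-maximal effect; 0% = DMSO only and -100% = full killing by 100 µM tamoxifen; nearly all actives have a fitted effect of over 50% in size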
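ATP-luminescence viability readout (ATPlite, 20 min RT) after 24 hr compound treatment at 39C of H1299-neo or H1299-p53A138V cells; titration up to 46 uM; normalized to DMSO and 100 uM tamoxifen; Hill-fit AC50.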
OvCa metastasis = Primary qHTS assay for Inhibitors of ovarian cancer metastasis using an organotypic tumor microenvironment (TME) model. 0.1% of 46,000 active. Potency, µM (doses to about 45.8 µM), for the others: at the highest dose activity change, negative = inhibition, most hits filed as inhibitors. SKOV3ip1-GFP adhesion/invasion on 3D omental model, fluorescence. AID 1963576, 2024;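 also: potency is read from the fitted curve at half-maximal effect; plate controls were DMSO wells for no effect and tomatine positive control wells for full effect; nearly all actives have a fitted effect of over 65% in size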
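qHTS, 4-pt dose (0.36-46 umol/L); SKOV3ip1-GFP, 1,200 cells/well, no FBS; primary omental fibroblast/mesothelial co-culture 48 h pre-grown; 2 h RT + 16 h 37 C; PBS wash, 4% PFA; GFP count 488/509 nm.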
p53null 32C kill = qHTS Screen for Compounds that Selectively Target Cancer Cells with p53 Mutations: Cytotoxicity of p53 Null Cells at the Permissive Temperature | H1299-neo p53 null cells, ATP luminescence, 24 h, 32C | Potency, µM (titrated, usually from 46.1 µM), for the others: at the highest dose activity change, negative = cytotoxicity, actives largely listed as cytotoxic | 0.62% of 55,000 active | AID 903, 2007;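 also: potency is read from the fitted curve at half-maximal effect; 0% = DMSO only and -100% = full killing by 100 µM tamoxifen; nearly all actives have a fitted effect of over 55% in size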
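Luminescent ATP readout gave cell viability of p53-null H1299-neo cells after a 24 h compound exposure at the permissive 32C. Titrations ran up to 46 uM, and AC50s were fitted with the standard Hill equation.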
DYRK1A KinaseGlo = Assay for Inhibitors of Dual-Specificity Tyrosine-(Y)-Phosphorylation Regulated Kinase 1A (Kinase-Glo assay) | AID 2705, 2010 | recombinant DYRK1A, Kinase-Glo ATP depletion luminescence | Potency, µM (doses to about 76.9 µM), for the others: at the top dose activity change, negative = inhibition, actives largely listed as inhibitors | shares compounds with NTMT1 inhibitor | 80% of 100 active
CLK4 inh = Confirmation Assay for Inhibitors of CDC-like Kinase 4 (Kinase-Glo Assay): SAR round 2 | shares compounds with NTMT1 inhibitor | AID 493204, 2011 | 90% of 90 active | recombinant Clk4, Kinase-Glo ATP luminescence, 4.5 h | Potency, µM (titrated, usually from 76.9 µM), inactives show at the top dose activity, negative = inhibition, actives largely listed as inhibitors
NNMT counter = Counterscreen qHTS for Inhibitors of N-terminal methyltransferase 1 (NTMT1): NNMT MTaseGlo assay | shares compounds with NTMT1 inhibitor | 10% of 120 active | NNMT MTase-Glo luminescence, SAH detection | Potency, µM (doses to about 57.1 µM), for the others: at the highest dose activity, negative = inhibition, actives largely listed as inhibitors
* marks the source's active call; other numbers are inactive results; i = inactive; ? = inconclusive; · = no result shown; ! = repeats disagree; [ ] = another dose, or the depositor's remark. Calls follow the shape of the dose curve; as a rule, active = well fitted curve in the direction sought with a large enough effect; inconclusive = small, poorly fitted or top-dose-only effect, or another doubt; inactive = no such curve, though single readings can be large; an effect the other way counts as inactive or inconclusive.

SMILES	NTMT1 inhibitor	FH mod	p53null 39C kill	OvCa metastasis	p53null 32C kill	others
Nc1ccc2cc3ccc(N)cc3nc2c1	35.5µM*	-15.2%[53.3 µM]	·	·	·
CCCCCCCCOc1ccccc1C(=O)Nc1ccc(C(=O)OCC[N+](C)(CC)CC)cc1	3.55µM*!	-14.5%[53.3 µM]	·	-3.9%	·
CCCCCn1c(=O)[nH]c2cc(C(=O)N3CCN(c4cc(Cl)ccc4C)CC3)ccc2c1=O	3.0%	-4.5%	-19.0%	i	-14.7%
OC[C@H]1O[C@@H](S[C@@H]2O[C@H](CO)[C@H](O)[C@H](n3cc(-c4cccc(F)c4)nn3)[C@H]2O)[C@H](O)[C@@H](n2cc(-c3cccc(F)c3)nn2)[C@H]1O	11.9%	·	·	·	·
Cc1cccc(NC(=O)Cn2c(/C=C/c3ccccc3)nc3ccccc32)c1	·	·	0.1%[1.84 µM]	·	·
COc1cc(-c2cn(C)c(=O)c3cnccc23)c(OC)cc1CN(C)C	6.4%	·	·	·	·
Cc1cc2c(c(=O)[nH]1)OC(C(O)CC(C)C)O2 (centres undefined)	-15.6%	-1.5%	·	·	·	NNMT counter=2.0%
C[C@@H]1O[C@@H](O[C@H]2[C@H](O)[C@@H](O[C@@H]3O[C@H](CO)[C@@H](O)[C@H](O[C@@H]4O[C@H](CO)[C@@H](O)[C@H](O)[C@H]4O)[C@H]3O)[C@H](O[C@H]3CC[C@@]4(C)C(=CC[C@@H]5C4CC[C@@]4(C)C5C[C@@H]5OC6(CC[C@@](C)(CO[C@@H]7O[C@H](CO)[C@@H](O)[C@H](O)[C@H]7O)O6)[C@@H](C)[C@@H]54)C3)O[C@@H]2CO)[C@H](O)[C@H](O)[C@H]1O (some centres undefined)	6.7%[6.45 µM]	3.0%[13.5 µM]	·	·	·
CCCOc1ccccc1C(=O)Nc1nc2c(s1)CCCC2	79.4µM*	-14.7%	-16.5%	-1.1%	-7.6%
N#Cc1cnc2c(Cl)cc(NCc3cn(CCN4CCCCCC4)nn3)cc2c1Nc1ccc(F)c(Cl)c1	10µM*	-11.2%	·	·	·
CC(O)c1ccc(-c2ccc3ncnc(NCCc4cnc[nH]4)c3c2)o1 (centres undefined)	?	·	·	·	·	CLK4 inh=1.46µM*
Cc1ccc(-c2nc3ccccn3c2Nc2ccc3c(c2)OCO3)o1	15.8µM*	?	8.0%	-20.9%	-1.0%
OCCn1cc(-c2cnc3nnn(Cc4ccc5ncccc5c4)c3n2)cn1	-1.7%[57.5 µM]	-1.2%	·	-21.7%	·	NNMT counter=-19.4%
CC(=O)Nc1ccc(NC(=O)c2nc(S(=O)(=O)Cc3ccc(F)cc3)ncc2Cl)cc1	11.4%	-5.4%	-27.8%	3.16µM*	-10.9%
CCC(C(=O)NCCc1ccc(SC)cc1)n1nc(C)c2sc3ccccc3c2c1=O (centres undefined)	7.4%	-16.3%	1.5%	-3.1%	-1.4%
COc1ccc(Nc2nc3ccc(Cl)cc3nc2-n2nc(C)cc2C)cc1	13.9%	4.6%	11.8%	?	?
Cc1nc(CNc2ncnc3ccc(-c4sc(C)nc4C)cc23)cs1	?	·	·	·	·	DYRK1A KinaseGlo=8.23µM*
CNc1oc(-c2cccc3ccccc23)nc1C(=O)Nc1cccc(C#N)c1	13.8%	·	·	·	·
Cc1nc(CNc2ncnc3ccc(-c4oc(-c5ccccc5)nc4C)cc23)cs1	?	·	·	·	·	DYRK1A KinaseGlo=?
CCOc1ccc(CCNC(=O)c2ccccc2)cc1OCC	3.8%	·	·	·	·
CN[C@H]1CCN(C(=O)c2ccc(Nc3ncc(F)c(-c4cnc(C)n4C(C)C)n3)cc2)C1	-22.2%	-9.0%	·	·	·
CN(c1ccccc1)S(=O)(=O)c1ccc(NC(=O)c2nc(S(C)(=O)=O)ncc2Cl)cc1	-22.0%	?	?	i	22.4µM*
Cc1ccc(OCCn2c(CCN(C)C(=O)C3CCCCC3)nc3ccccc32)cc1	17.5%	·	·	·	·
CC(C)Oc1ccc(C(=O)Nc2c(C(=O)Nc3cccc(F)c3)oc3ccccc23)cc1	-28.9%	-3.9%	?	-23.1%	?
CCN1CCC(n2cc(CNc3cc(Cl)c4ncc(C#N)c(Nc5ccc(F)c(Cl)c5)c4c3)nn2)CC1	2.51µM*	-8.7%	·	-1.5%	·	NNMT counter=?
SMILES	NTMT1 inhibitor	FH mod	p53null 39C kill	OvCa metastasis	p53null 32C kill	others
S=C(Nc1ccc(Cl)c(Cl)c1)Nc1nnc(-c2ccncc2)o1	6.6%[57.5 µM]	·	·	·	·
CCn1cc2nc(SCc3cccc(C)c3)n(CCc3ccccc3)c(=O)c2n1	9.8%	39.8µM*	23.0%	i	36.8%
Cc1ccc(=O)n(CC(=O)NCCc2ccccc2)n1	8.6%	·	·	·	·
Cc1ccccc1NC(=O)Nc1ccc2nc(N3CCN(C)CC3)cc(C)c2c1	-3.4%	3.2%	-1.1%	0.3%	2.1%
COc1cccc(CNc2ccc(S(=O)(=O)Nc3ccc(-c4ccccc4)cc3)cc2)c1O	-3.0%	·	·	·	·
Cc1occc1-c1ccc2ncnc(NCCc3cnc[nH]3)c2c1	?	·	·	·	·	DYRK1A KinaseGlo=9.23µM*
Cc1cccc(NC(=O)CSc2ncc(-c3ccc(Br)cc3)[nH]2)c1	2.6%	-15.4%	20µM*	-5.3%	-2.7%
CCc1ccc(C(=O)c2cn(CC(=O)Nc3cc(OC)cc(OC)c3)c3ccc(CC)cc3c2=O)cc1	-22.6%	4.0%	-11.5%	i	1.4%
Cc1nc(CNc2ncnc3ccc(-c4ccoc4C)cc23)cs1	-2.7%	·	·	·	·	DYRK1A KinaseGlo=7.33µM*
O=C(NCCCNc1nc(Nc2cccc(NC(=O)N3CCCC3)c2)ncc1I)c1cccs1	39.8µM*	-26.5%	·	-0.7%	·
O=C(Cc1ccc(Cl)c(Cl)c1)Nc1ccc(S(=O)(=O)Nc2cccc(O)c2)cc1	-4.0%	·	·	·	·
N#Cc1cnc2cnc(NCc3cccnc3)cc2c1Nc1ccc(F)c(Cl)c1	?	0.4%	·	·	·
O=C1OC2(c3ccccc31)c1cc(I)c(O)c(I)c1Oc1c2cc(I)c(O)c1I	1µM*	?	·	·	·
Cc1ccc(NC(=O)c2cnc(N3CCCCC3)c3ccccc23)c(C)c1	-14.1%	-1.6%	23.4%	7.3%	-2.2%
CCc1nc(SC)ncc1C(=O)N1CCN(c2cc(C)ccc2C)CC1	89.1µM*	-7.6%	-9.3%	-10.5%	-3.8%
O=C1OC2(c3ccc(O)cc3Oc3cc(O)ccc32)c2ccccc21	15.5%[57.5 µM]	-26.2%[53.3 µM]	·	·	·

Bioassay records as filed in PubChem BioAssay.
